# Bioassay records from PubChem.
# The list is not random: actives were taken first. Their share in the collection is about 3.1%.
# TSHR antagonist = human thyrotropin receptor antagonism. TSHR-expressing cells, TSH-stimulated cAMP HTRF, 2 h; stronger effect = lower value. P16473. hit rate 0.2% among 330,000. activity change, negative = inhibition, % at 11.5 µM;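 active = activity change below a set negative limit, meaning inhibition stronger than a set level, cut at about -70% in these data; inconclusive = activity change between two set negative limits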
#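 Competitive HTRF cAMP read-out (cryptate anti-cAMP antibody, cAMP-d2; 30 min, room temperature) in freshly harvested TSHR cells. Compounds added before TSH at EC80 (4nM final), followed by 2 hours' incubation at 37 deg C.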
# TSG101-PTAP inh = blocks PTAP/TSG101 interaction to inhibit HIV-1 budding. Fluorescence polarization, FITC-PTAP peptide / Tsg101 binding. AID 493005. Q99816. 340,000 tested, under 10 active. Potency, µM (series often up to 115 µM), most hits filed as inhibitors; active = well fitted inhibition curve with a large enough effect in the main read-out, with a control signal flat, not every such curve was filed as active; inconclusive = small, poorly fitted or top-dose-only effect, or effect the other way, or a change in a side signal; inactive = no such curve, though single readings can be large or run the other way
# Target sequence (Q99816 whole entry, looked up): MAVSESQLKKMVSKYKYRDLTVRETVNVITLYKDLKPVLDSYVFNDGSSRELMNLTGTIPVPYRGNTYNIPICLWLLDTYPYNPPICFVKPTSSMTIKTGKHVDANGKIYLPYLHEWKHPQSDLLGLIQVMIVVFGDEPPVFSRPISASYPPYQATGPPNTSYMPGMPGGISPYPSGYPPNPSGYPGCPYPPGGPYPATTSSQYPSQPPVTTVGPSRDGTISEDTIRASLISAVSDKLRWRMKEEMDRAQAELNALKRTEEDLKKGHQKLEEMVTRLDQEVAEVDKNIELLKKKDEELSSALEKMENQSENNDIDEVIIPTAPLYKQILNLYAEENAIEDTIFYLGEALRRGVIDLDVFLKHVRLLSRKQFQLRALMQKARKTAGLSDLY
#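 Tsg101 binding domain (10 uM final) was mixed with compound and a FITC-labeled PTAP peptide (50 nM final) in HEPES pH 7.5 buffer with NaCl, Tween 20, EDTA and TCEP; fluorescence polarization was read after 20 min at r.t.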
# PLK1 PBD block = PLK1 (human) polo-box domain binding inhibition. hit rate 2.8% among 360,000. Potency, µM, hits mostly inhibitors. Plk1 PBD binding of FITC phosphopeptide, fluorescence polarization. AID 720504; also: series mostly up to about 57 µM; nearly all actives have a fitted effect of over 65% in size
# uPA surface inh = blocks generation of uPA at the cell surface. cell surface uPA generation assay, qHTS. hit rate 0.31% among 330,000. Potency, µM (highest dose often 38.3 µM), most hits filed as inhibitors; active = well fitted inhibition curve with a large enough effect; inconclusive = small, poorly fitted or top-dose-only effect; inactive = no such curve, though single readings can be large or run the other way; tested in mouse RAW 264.7 cells; also: nearly all actives have a fitted effect of over 55% in size
# VDR inh = blocks the human vitamin D receptor. VDR-SRC2-3 peptide fluorescence polarization, 2 h. Potency, µM, usual class: inhibitors. hit rate 0.93% among 400,000. AID 504847
#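 Measured by FP: displacement of SRC2-3 coactivator peptide from VDR by library compounds, following a two-hour ambient incubation.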
# A number is an active result; – = inactive; ? = inconclusive; · = no result given; ! = not active in a repeat. Unless noted, calls follow the shape of the dose curve; as a rule, active = well fitted curve in the direction sought with a large enough effect; inconclusive = small, poorly fitted or top-dose-only effect, or another doubt; inactive = no such curve, though single readings can be large; an effect the other way counts as inactive or inconclusive.
SMILES,TSHR antagonist,TSG101-PTAP inh,PLK1 PBD block,uPA surface inh,VDR inh
CN(C(=O)CSc1nnc(Nc2ccccc2)s1)c1c(N)n(Cc2ccccc2)c(=O)[nH]c1=O,–,–,21µM,–,–
Cc1sc2ncn(CC(=O)N3CCN(c4ccccc4F)CC3)c(=O)c2c1S(=O)(=O)N1CCN(c2ncccn2)CC1,·,·,·,·,–
CC(=O)N1CCN(c2ccc(NC(=O)c3cccc(OCc4ccccc4)c3)cc2)CC1,–,–,–,–,–
COc1ccc(-c2nc3c(c(SCC(=O)N4CCOCC4)n2)Cc2c(CO)cnc(C)c2O3)cc1,-134.7,–,–,–,–
CS(=O)(=O)c1ccc(C(=O)OCC(=O)Nc2ccc(OC(F)(F)F)cc2)cc1[N+](=O)[O-],·,·,·,·,–
COc1cccc(CNc2sc3c(c2C(=O)Nc2ccc(OC)cc2OC)CCC3)c1,·,·,·,·,–
CC(C)=NNc1nc(-c2ccccc2)cs1,–,–,–,–,–
Cc1ccc(NC(=O)N2CCC(N3CCN(Cc4ccccc4)C(=O)C3=O)CC2)cc1Cl,·,·,·,·,–
O=C(COc1ncnc2ccccc12)N1CCN(S(=O)(=O)c2ccccc2)CC1,–,–,–,–,–
CC1CCN(S(=O)(=O)c2cccc(S(=O)(=O)N3CCOCC3)c2)CC1,–,–,–,–,–
CCOC(=O)C1C(=O)CC(C)(O)C(C(=O)OCC)C1c1ccco1 (centres undefined),–,–,3.36µM,–,–
Cc1ccc(NS(=O)(=O)c2ccc(Br)cc2)nc1,–,–,–,–,–
Fc1ccc(F)c(C2=NNC(=Nc3ccccc3F)SC2)c1,–,–,–,–,–
O=C(N/C=C\c1ccccc1)NCc1ccc(Cl)cc1Cl,–,–,21.2µM,–,–
COc1ccc(C(=O)Nc2nnc(C(F)(F)F)s2)cc1,–,–,26.7µM,–,–
O=C(CSc1nncc(=O)[nH]1)Nc1cccc([N+](=O)[O-])c1,–,–,21µM,–,?
O=C(Nc1ccc(C(=O)O)cc1)/C(=C\c1ccco1)NC(=O)c1ccc(Br)cc1,·,·,–,·,·
COc1ccccc1-c1cnc(C(O)c2ccc(CN3CCCC3)cc2)[nH]1 (centres undefined),·,·,–,·,·
Cc1ccc(-c2nc3c(c(SCC(=O)N4CCOCC4)n2)Cc2c(CO)cnc(C)c2O3)cc1,–,–,?,–,–
Cc1ccc(CNC(=O)c2c(O)nc3ccccn3c2=O)cc1,·,·,·,·,–
CCNC(=O)c1ccccc1-c1nc(-c2ccccc2Cl)no1,–,–,11.9µM,–,–
CCOC(=O)c1nn(-c2ccccc2)c(=O)c2c(NC(C)=O)scc12,–,–,–,–,–
Cc1cc(O)c(C(=O)/C=C/c2ccccc2)c(=O)o1,–,–,–,–,?
O=C(CN1C(=O)CCc2cc(S(=O)(=O)N3CCOCC3)ccc21)NCc1ccc(Cl)cc1,·,·,·,·,–
CCOc1cc(C2C(C#N)=C(N)SC(N)=C2C#N)ccc1OCCN1CCOCC1,–,–,26.7µM,–,?
SMILES,TSHR antagonist,TSG101-PTAP inh,PLK1 PBD block,uPA surface inh,VDR inh
CN1CCc2c(sc3c2C(=O)NC(c2ccc(OC(=O)c4ccccc4)cc2)N3)C1 (centres undefined),·,·,·,·,45µM
CCOC(=O)CSc1nc2cc(OC)c(OC)cc2cc1C#N,·,·,·,·,–
Cc1nc2sccn2c(=O)c1S(=O)(=O)N1CCN(c2ccc(F)cc2)CC1,–,–,–,–,–
COc1ccc(NC(=O)c2cc3ccccc3o2)cc1OC,–,–,23.8µM,–,?
COc1ccccc1NS(=O)(=O)c1cc(NC(=O)c2cc[n+]([O-])cc2)ccc1N1CCCC1,–,–,3µM,–,–
CCc1nnc(NC(=O)c2nc(SCc3ccccc3F)ncc2Cl)s1,·,·,·,·,–
NC(=O)C1(N2CCCCC2)CCN(C(=S)Nc2ccc(S(N)(=O)=O)cc2)CC1,–,–,11µM,–,–
O=c1[nH]sc2ccccc12,–,–,5.3µM,–,?
CCCCCCNC(=O)n1cc(F)c(=O)[nH]c1=O,·,·,·,·,–
Oc1c(C(c2ccccc2Cl)N2CCCC2)ccc2cccnc12 (centres undefined),–,–,7.5µM,7.9µM,?
NC(=S)n1[nH]c(-c2ccc([N+](=O)[O-])cc2)c(N=Nc2cccc([N+](=O)[O-])c2)c1=O,?,–,21.2µM,–,?
C=CCNC(=O)C1CC1(c1cccc(C)c1)c1cccc(C)c1 (centres undefined),·,–,–,–,–
CCOC(=O)c1sc(N)c(C(=O)OC)c1C,–,–,–,–,–
Cc1ccc(C(=O)CSc2ccccn2)cc1,–,–,19µM,–,79µM
COc1ccccc1NC(=O)CCC(=O)Nc1cc(OC)c(NC(=O)c2cccs2)cc1OC,–,–,26.7µM,·,?
CC(=O)c1c(O)cc(O)c(C(C)=O)c1O,-94.3,–,–,–,–
CC(=O)Nc1cccc(C(=O)N/N=C/c2cccc(C)n2)c1,–,–,26.7µM,–,?
COC(=O)c1c(-c2cccs2)csc1NC(=O)COc1c(C)ccc(C)c1C,·,·,·,·,22µM
COC(=O)c1ccc(N2NC(=O)/C(=C/c3cc(OC)c(O)c(OC)c3)C2=O)cc1,–,–,–,–,?
Cc1ccc(C)c(NC(=O)c2ccccc2O)c1,–,–,3.4µM,–,?
COc1ccc(CNC(=O)COC(=O)c2ccc(OCc3c(C)noc3C)cc2)cc1OC,–,–,30µM,–,?
COc1cc2c(cc1OC)C(C)N(C(=O)c1c(C)noc1C)CC2 (centres undefined),–,–,–,5.01µM,–
CC(NC(=O)C1CCN(C(=O)N2CCOc3ccc(Cl)cc32)CC1)c1ccccc1 (centres undefined),·,·,·,·,–
C/C(=N/NS(=O)(=O)c1cccc([N+](=O)[O-])c1)c1ccncc1,–,–,2.99µM,–,28.2µM
CCn1cc(C(=O)OCC(=O)c2cc(C)n(-c3ccccc3)c2C)c(=O)c2ccc(C)nc21,–,–,–,–,–
COc1ccccc1NC(=O)C(C/C=C(/C)Cl)C(C)=O (centres undefined),–,–,29.9µM,–,–
